From PubChem
Most compounds without a hit are left out; they make up all but 7.5% or so of the library.
Rab9 prom act = qHTS Assay for Rab9 Promoter Activators; Huh7 Rab9 promoter-luciferase reporter, luminescence, 24 h; Potency, µM (doses to about 9.22 µM), for the others: at the highest dose activation, negative = inhibition, actives largely listed as activators; 320,000 tested, 2.8% active; note: % of control where 0% means no effect; nearly all actives have a fitted effect of over 60% in size
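Huh7 cells stably carrying Rab9 promoter–luciferase reporter, plated 1500 cells/well, compound added after 2 h and incubated 24 h at 37 °C; luciferase luminescence then read after 10 min with detection reagent.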
ELG1 genotox = qHTS screen for small molecules that induce genotoxicity in human embryonic kidney (HEK293T) cells expressing luciferase-tagged ELG1 | AID 504466, 2011 | HEK293T ELG1-luciferase reporter, luminescence, 16 h | Potency, µM (top dose mostly 46 µM), for inactives: top-dose activity change, positive = activation, usual class: activators | 330,000 tested, 1.3% active; note: % of control where 0% means no effect; nearly all actives have a fitted effect of over 60% in size
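Luminescence read-out: rising ELG1-luciferase signal, reflecting elevated ELG1 protein under genetic stress, flags genotoxic compounds. Cells were treated for 16 hr at 37 °C before ONE-Glo detection.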
Luc counter = Counterscreen for Luciferase (Kinase-Glo TM) Inhibition; Luciferin 4-monooxygenase (Photuris pensylvanica), Q27757; Kinase-Glo luciferase, ATP luminescence, 8 min; Potency, µM (titrated, usually from 38.3 µM), without a hit: at the highest dose activity change, negative = inhibition, hits mostly inhibitors; 200,000 tested, 0.28% active; AID 1379, 2008; note: % is set by controls: 0 for no effect and ±100 for the full control effect; nearly all actives have a fitted effect of over 60% in size
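Recombinant Kinase-Glo luciferase, 10 uM ATP (linear range), luciferin; imidazole pH 7.2 / KCl / MgCl2 / Tween / BSA buffer; 8 min RT; luminescence.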
FLuc counter = qHTS profiling assay for firefly luciferase inhibitor/activator using purifed enzyme and Km concentrations of substrates (counterscreen for miR-21 project) | AID 588342, 2011 | purified FLuc, Km substrates, luminescence inhibition | Luciferin 4-monooxygenase (Photinus pyralis), P08659 | 360,000 tested, 6.9% active | Potency, µM (series often up to 57.5 µM), for inactives: at the top dose activity change, negative = inhibition, hits mostly inhibitors;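 note: plate controls were vehicle for no effect and reference inhibitor for full effect; nearly all actives have a fitted effect of over 55% in size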
Target sequence (P08659 whole entry, looked up): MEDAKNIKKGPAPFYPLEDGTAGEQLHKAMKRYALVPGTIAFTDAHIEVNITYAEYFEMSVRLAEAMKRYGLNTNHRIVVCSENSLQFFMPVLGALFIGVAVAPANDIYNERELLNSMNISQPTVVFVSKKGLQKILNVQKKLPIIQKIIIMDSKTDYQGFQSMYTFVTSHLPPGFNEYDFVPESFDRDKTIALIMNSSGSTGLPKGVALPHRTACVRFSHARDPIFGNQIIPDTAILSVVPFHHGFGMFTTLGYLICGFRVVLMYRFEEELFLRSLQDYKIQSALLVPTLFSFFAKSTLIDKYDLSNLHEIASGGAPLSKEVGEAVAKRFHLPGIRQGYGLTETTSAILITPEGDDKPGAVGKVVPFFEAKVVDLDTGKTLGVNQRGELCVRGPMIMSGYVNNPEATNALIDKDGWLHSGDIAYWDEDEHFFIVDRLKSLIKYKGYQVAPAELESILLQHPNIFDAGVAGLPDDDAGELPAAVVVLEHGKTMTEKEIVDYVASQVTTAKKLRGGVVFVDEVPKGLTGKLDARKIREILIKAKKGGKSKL
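Purified P. pyralis luciferase, 10 nM final, with Km-level 10 uM D-luciferin and 10 uM ATP in 50 mM Tris acetate pH 7.5, 10 mM Mg acetate, 0.01% Tween-20, 0.05% BSA; 6-point qHTS titration about 60 µM downward; luminescence read.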
SMN2 splice up = qHTS Assay for Enhancers of SMN2 Splice Variant Expression; HEK293 SMN2-luciferase splicing reporter, luminescence, 30-36 h; Potency, µM (top dose mostly 46.1 µM), for inactives: at the highest dose activity change, positive = activation, usual class: activators; 210,000 tested, 2.8% active; AID 1458, 2008; note: % of control where 0% means no effect; nearly all actives have a fitted effect of over 55% in size
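HEK293 cells carry an SMN2 […]–luciferase reporter in which exon 7 inclusion puts luciferase in frame. Cells were plated 10-12 h before compound addition, then incubated 30-36 h at 37C. ONE-Glo luminescence was read; sodium butyrate at 4.5 mM final served as control.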
NPC1 prom act = qHTS Assay for NPC1 Promoter Activators. Potency, µM (titrated, usually from 9.22 µM), inactives show at the top dose activation, hits mostly activators. Huh7 NPC1 promoter luciferase reporter, 24 h. AID 485313, 2010. 320,000 tested, 2.4% active; note: % of control where 0% means no effect; nearly all actives have a fitted effect of over 60% in size
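In 1536-well qHTS, Huh7 cells harboring an NPC1 promoter–luciferase construct received compound for 24 h; activation was quantified by luminescence following luciferase reagent addition.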
* = called active by the depositor; ? = inconclusive; . = no result shown; [ ] = dose if it differs, or a comment. Calls come from the whole dose curve; as a rule, active = well fitted curve in the direction sought with a large enough effect; inconclusive = small, poorly fitted or top-dose-only effect, or another doubt; inactive = no such curve, though single readings can be large; an effect the other way counts as inactive or inconclusive. Potency is the fitted concentration of half-maximal effect.

SMILES	Rab9 prom act	ELG1 genotox	Luc counter	FLuc counter	SMN2 splice up	NPC1 prom act
O=C(/C=C/c1ccco1)NC(=S)Nc1cccc(C(=O)O)c1	2.82µM*	?	.	10.7µM*	.	3.98µM*
COC(=O)c1ccccc1NC(=O)CSc1nc(-c2ccccc2)cc(C(F)(F)F)n1	.	.	.	-7.1%	3.3%	.
CCCCCC1CC(=O)C=C(C)C1C(=O)OC (stereo not given)	-0.1%	-0.5%	.	-0.3%	.	2.7%
O=C(Nc1cccnc1)c1cc(-c2ccc(F)cc2)on1	-4.3%	9.7%	-6.2%	2.39µM*	2.0%	-2.6%
COc1ccc(Cc2nc3c4cnn(-c5ccccc5F)c4ncn3n2)cc1	.	.	.	?	3.1%	.
C=CCN1C(=O)S/C(=C/c2ccsc2)C1=O	15.7%	?	-5.6%	19µM*	-7.0%	2.0%
CCCN(CCC)C(=O)Cn1c(=O)n(-c2ccc(OC)cc2OC)c(=O)c2c3c(sc21)CCC3	.	.	.	3.2%	2.2%	.
CN(C(=O)c1cc(-c2ccc3c(c2)OCO3)on1)c1ccccc1	2.51µM*	18.3µM*	.	15.1µM*	.	2.51µM*
Cc1nn2c(-c3ccccc3)ccnc2c1Br	-10.9%	2.4%	.	-15.0%	.	-4.3%
Cc1ccc(CCNS(=O)(=O)c2c(C)nc3sc(C)c(C)n3c2=O)cc1	.	.	.	4.0%	.	.
CC(=O)Nc1nc(NC(C)=O)c2[nH]c(CO)nc2n1	.	.	-0.7%[7.66 µM]	.	-12.6%[9.22 µM]	.
COc1ccc(NC(=O)Nc2ccc(F)c(Cl)c2)cc1	2.82µM*	3.6%	0.9%	?	14.1µM*	3.55µM*
Cc1c(CCC(=O)N[C@@H](CC(C)C)C(=O)O)c(=O)oc2cc3oc4c(c3cc12)CCCC4	-7.1%	4.5%	.	16.9µM*	.	-2.5%
CCOc1ccccc1NC(=O)c1ccc(OCC)c([N+](=O)[O-])c1	-3.7%	3.4%	0.2%	-1.5%	-8.5%	0.6%
C/C(=N/OCO/N=C(\C)c1ccccc1)c1ccccc1	-3.8%	2.5%	2.2%	12.9%	253.0%	-0.1%
Cc1ccc(CN(Cc2ccco2)c2cnc(S(C)(=O)=O)nc2C(=O)Nc2ccc(Br)cc2)o1	.	.	.	-0.7%	.	.
COc1cc(SC)ccc1C(=O)Nc1cc(C)c(OCC(=O)N2CCOCC2)c(C)c1	24.8%	-4.7%	.	6.01µM*	.	26.7%
Cc1ccc(-c2cc(C(=O)Nc3cccnc3)c3ccccc3n2)o1	15.7%	-0.4%	-19.0%	6.01µM*	2.8%	-0.3%
CCC1CSC(Nc2ccc(C(=O)/C=C/c3ccc(Oc4ccccc4)cc3)cc2)=N1 (stereo not given)	-5.8%	9.1%	-4.0%	13.5µM*	-65.9%	-0.3%
O=C(Nc1ccc(Br)cn1)c1cccc(C(=O)Nc2ccc(Br)cn2)c1	0.562µM*	20.6µM*	.	3.01µM*	.	2µM*
O=C(CC(c1cccs1)N1Cc2ccccc2C1=O)Nc1ccccc1F (stereo not given)	.	.	.	-6.6%	.	.
CC(=O)c1cc2c(cc1NS(=O)(=O)c1ccccc1)OCO2	20.1%	16.4µM*	1.3%	3.4%	-16.6%	11.7%
CC1CC1C(=O)Nc1nc2ccc(S(C)(=O)=O)cc2s1 (stereo not given)	17.6%	10.0%	.	-21.2%	.	12.1%
CCOc1ccc(-c2nnc(SCC(=O)Nc3ccccc3C(F)(F)F)o2)cc1	.	.	.	-14.3%	.	.
COc1ccc(C(=O)Nc2nc3ccccc3c(=O)[nH]2)cc1	0.398µM*	?	-10.6%	2.69µM*	12.6µM*	0.708µM*
SMILES	Rab9 prom act	ELG1 genotox	Luc counter	FLuc counter	SMN2 splice up	NPC1 prom act
CN(Cc1cnn(C)c1)S(=O)(=O)c1cccc([N+](=O)[O-])c1	-3.9%	0.6%	-1.6%	-0.7%	-1.6%	-5.4%
c1ccc(OCc2nc(-c3cccs3)no2)cc1	3.16µM*	12.6µM*	-7.2%	7.57µM*	?	3.55µM*
CC(C)C(NC(=O)c1ccccc1NC(=O)c1ccccc1)C(=O)NNC(=O)c1ccncc1 (stereo not given)	-0.5%	5.5%	.	?	.	-0.6%
Cc1ccc(-c2nn[nH]n2)cc1Cl	-4.7%	2.5%	.	16.9µM*	.	1.1%
CN(C)c1ccc(C2CC(c3ccccc3)=Nc3nc(-c4ccccc4)cn32)cc1 (stereo not given)	2.1%	4.5%	-3.2%	13.5µM*	28.4%	-1.1%
Cc1n[nH]c(=O)n1-c1ccc(OCc2ccccc2)cc1	2.82µM*	?	-2.0%	21.3µM*	.	?
Cc1ccc(S(=O)(=O)N2CCC(=O)N(CCO)CC2)cc1	2.1%	1.0%	2.9%	3.0%	21.4%	-4.1%
COc1cc(C)ccc1OCc1cc(C(=O)N(C)CCCN2CCOCC2)no1	2.51µM*	18.3µM*	.	12µM*	.	2.82µM*
COc1cccc(/C=N/NC(=O)C(=O)N/N=C/c2cccc(OC)c2O)c1O	-22.9%	1.7%	-1.5%	-0.3%	-36.3%	-33.6%
Cc1ccc(NC(=O)Cn2c(=O)n(Cc3ccc4c(c3)OCO4)c(=O)c3ccc(C(=O)NC4CCCCC4)cc32)c(C)c1	.	.	.	-0.9%	9.3%	.
COc1ccc(/C(C)=N/Nc2cccc(C(=O)O)c2)cc1OC	1.12µM*	5.17µM*	-2.6%	3.79µM*	10µM*	1µM*
Cc1ccc(C(=O)CSc2nnc3ccccn23)c(C)c1	0.794µM*	4.61µM*	0.6%	2.69µM*	10µM*	2µM*
O=C(O)c1cc(N/N=C/c2ccncc2)ccc1Cl	19.6%	-0.2%	.	9.53µM*	.	17.7%
O=C(c1ccccc1)N1CCN(CCc2ccncc2)CC1	.	.	.	-1.8%	.	.
CSc1ccccc1OCc1cc(C(=O)N(C)Cc2ccc3nsnc3c2)no1	0.708µM*	3.26µM*	.	?	.	0.631µM*
CCOC(=O)CNC(=O)c1cc(-c2ccc3c(c2)OCCO3)oc1C	21.0%	?	-1.4%	9.53µM*	-11.4%	5.6%
O=C(COC(=O)c1cccc(S(=O)(=O)NCc2ccccc2)c1)NC1CC1	.	-0.7%	.	.	.	.
COc1ccccc1C(=O)NN1C(=O)/C(=C/c2cccn2C)SC1=S	0.0%	0.1%	.	?	.	6.8%
COc1cccc(/C=C/C(=O)Nc2cccc(C(C)=O)c2)c1OC	2.82µM*	1.6%	-12.0%	3.01µM*	17.8µM*	3.16µM*
COc1ccc(C(C)=O)cc1CSc1nnc(-c2ccc(Cl)cc2)n1-c1ccccc1	-1.7%	-11.4%	-6.0%	-2.3%	-26.0%	-1.2%
COc1cccc(OCCOc2ccc(/C=C3/SC(=S)NC3=O)cc2)c1	4.7%	0.6%	.	?	.	1.9%
